Screening results: PubChem BioAssay, several laboratories
A selection: hits, their analogues and other compounds. The true share with any hit is near 3.2%.
bovine MsrA act: bovine MsrA enzyme activators, primary screen, biochemical, absorbance, HTS. Methionine sulfoxide reductase A (Bos taurus). purified bovine MsrA, absorbance read-out. activation, % at 10.6 µM. actives 0.3% (n = 360,000); in the data active means activation above about 7.5%;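 further: 0% = vehicle and 100% = reference activator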
MsrA inhibitor: bovine MsrA enzyme inhibitors, primary screen, biochemical, absorbance, HTS. Methionine sulfoxide reductase A (Bos taurus). purified bovine MsrA, absorbance read-out. inhibition, % at 15.5 µM. actives 0.75% (n = 360,000). AID 651718, 2012; in the data active means inhibition above about 4.5%;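 further: 0% = vehicle wells with enzyme and 100% = reference inhibitor wells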
Pemphigus Ab inh: inhibitors of pemphigus antibody binding to DSG3, primary screen, biochemical, bead-based, flow cytometry, scFv-GFP; Desmoglein-3 (Homo sapiens), P32926; DSG3-coupled beads, scFv-anti-DSG3-GFP binding; hits give low values; binding (percent of control), % at 10 µM; actives 0.48% (n = 310,000); AID 588358, 2011;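 active means binding more than 3 SD below its plate's average and above zero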;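 further: hits lower antibody fragment binding to DSG3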
DAGLB inhibitor: DAGLB lipase inhibitors, primary screen, biochemical, fluorescence, HTS | actives 0.059% (n = 340,000) | Diacylglycerol lipase-beta (Homo sapiens), Q8NCG7 | inhibition, % at 5.17 µM | HEK293T DAGLB membrane lysate, EnzChek fluorogenic substrate; in the data active means inhibition above about 34%;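 further: 0% = enzyme with vehicle and 100% = wells lacking enzyme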
Target sequence (Q8NCG7 whole entry, looked up): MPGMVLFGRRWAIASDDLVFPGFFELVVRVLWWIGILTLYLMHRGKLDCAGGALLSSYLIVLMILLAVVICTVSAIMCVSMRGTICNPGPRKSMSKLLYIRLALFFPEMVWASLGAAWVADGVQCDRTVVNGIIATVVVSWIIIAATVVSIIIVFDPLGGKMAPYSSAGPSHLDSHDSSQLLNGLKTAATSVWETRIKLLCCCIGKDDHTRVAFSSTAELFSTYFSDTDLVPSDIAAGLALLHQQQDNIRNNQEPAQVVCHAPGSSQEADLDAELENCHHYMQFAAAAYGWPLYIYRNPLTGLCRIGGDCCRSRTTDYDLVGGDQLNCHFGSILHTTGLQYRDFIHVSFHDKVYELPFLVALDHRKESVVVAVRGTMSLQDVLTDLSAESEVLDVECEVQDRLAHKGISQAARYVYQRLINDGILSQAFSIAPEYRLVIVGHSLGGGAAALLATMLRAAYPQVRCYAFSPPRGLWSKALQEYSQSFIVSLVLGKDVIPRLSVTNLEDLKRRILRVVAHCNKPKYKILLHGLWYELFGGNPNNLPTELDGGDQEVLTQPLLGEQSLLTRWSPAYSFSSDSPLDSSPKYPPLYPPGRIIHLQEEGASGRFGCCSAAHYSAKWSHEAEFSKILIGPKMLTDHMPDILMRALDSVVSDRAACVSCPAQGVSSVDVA
rCAG RNA binder: binders of r(CAG) RNA repeats, primary screen, biochemical, fluorescence | AID 651821, 2012 | r(CAG) RNA repeat, TO-PRO-1 dye displacement fluorescence | actives 1.3% (n = 370,000) | inhibition, % at 3 µM;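 active means inhibition above the plate cutoff, the mean of all test compounds on that plate plus 3 SD, cut at about 35% in these data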;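 further: 0% = DMSO alone and 100% = 100 µM mitoxantrone as full dye displacement; higher means more dye released from RNA so lower well fluorescence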
NadD block: inhibitors of S. aureus NadD, primary screen, biochemical, colorimetric, uHTS; purified NadD enzyme, colorimetric absorbance read-out; inhibition, % at 20 µM; actives 0.78% (n = 360,000); in the data active means inhibition above about 26%
rCAG binder conf: small molecules binding CAG repeat RNA – biochemical, fluorescence, confirmation | shares compounds with rCAG RNA binder | r(CAG) RNA repeat, TO-PRO-1 dye displacement fluorescence | inhibition, % at 3 µM | actives 70% (n = 4,300) | AID 652065, 2013;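 active means inhibition above a per-plate cutoff, the mean inhibition of sample wells plus 3 SD, cut at about 35% in these data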;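 further: loss of TO-PRO-1 fluorescence as compound displaces dye from 1x1 AA loop RNA; 0% = DMSO only wells and 100% = 100 µM mitoxantrone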
dCAG dye counter: displacement of TO-PRO-1 from CAG DNA duplex, counter-screen for rCAG RNA repeat binder project, biochemical, fluorescence, TO-PRO-1 dye, d(CAG) DNA oligo; actives 94% (n = 4,300); inhibition, % at 3 µM; d(CAG) DNA oligo TO-PRO-1 dye displacement; shares compounds with rCAG RNA binder;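 active means inhibition above its plate's cutoff, the mean test-well inhibition plus 3 SD, cut at about 4.8% in these data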;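 further: 0% = DNA dye mix with DMSO and 100% = 100 µM mitoxantrone; hits displace the dye from DNA and so lower well fluorescence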
DNA CAG DR: inhibitors of DNA CAG/GTC TO-PRO-1 complex, dose response, counter-screen for rCAG RNA repeat binder project, biochemical, fluorescence, TO-PRO-1 dye. shares compounds with rCAG RNA binder. DNA CAG/GTC duplex TO-PRO-1 dye displacement fluorescence. IC50, µM. actives 20% (n = 250). AID 686960, 2013; in the data active means IC50 below about 10 µM
The depositor's hits bear a star; i = inactive; / = no result given.

SMILES	bovine MsrA act	MsrA inhibitor	Pemphigus Ab inh	DAGLB inhibitor	rCAG RNA binder	NadD block	rCAG binder conf	dCAG dye counter	others
Cc1ccc(C)c(N2CCN(C(=O)Cc3c(C(=O)O)[nH]c4ccc(Cl)cc34)CC2)c1	-1	1	98	8	57*	15	64*	25*
COc1ccc([N+](=O)[O-])cc1-c1[nH]c(-c2ccc(C(=O)O)cc2)nc1-c1ccccc1	-7	3	113	-1	55*	3	48*	16*
C=C(C)/C=C1/CN(Cc2ccc3c(c2)OCO3)C(=N)N1C(=O)OCc1ccccc1	/	/	/	/	11	/	/	/
CCCOc1ccc(-c2csc3ncn(Cc4ccc(C(=O)O)cc4)c(=O)c23)cc1	-4	2	103	3	51*	7	40*	11*
NS(=O)(=O)c1ccc(NC(=O)COC(=O)c2cn(-c3ccccc3)nc2-c2ccc(F)cc2)cc1	-7	1	105	-3	16	13	/	/
C/C(=N\N=C(/N)SC1CC(=O)N(c2ccc(Cl)c(Cl)c2)C1=O)c1cccs1 (stereo unspecified)	-2	0	78	1	24	23	/	/
CCc1ccc2[nH]c(=O)c(C(c3nnnn3CC3CCCO3)N3CCCc4ccccc43)cc2c1 (stereo unspecified)	-1	1	/	3	-1	7	/	/
CN(C)/C=C/C(=O)c1ccc([N+](=O)[O-])c(CS(=O)(=O)c2ccccc2)c1	-4	2	98	3	35*	-5	4	3
CCc1ccc(OCC(=O)Nc2ccc(S(=O)(=O)Nc3cc(C)on3)cc2)c(Br)c1	-3	0	/	8	78*	10	74*	28*	DNA CAG DR=i
COc1cc([N+](=O)[O-])cc(/C=N/NC(=O)C(O)(c2ccccc2)c2ccccc2)c1O	-7	3	95	7	38*	17	34	13*
O=[N+]([O-])c1ccccc1N/N=C/c1ccc2c(c1)OCO2	-2	2	92	6	0	-1	/	/
Cc1cc(=O)[nH]c(SCC(=O)Nc2cccc(C)c2C)n1	/	/	/	/	2	/	/	/
O=C(O)C(Cc1ccccc1)N1C(=O)/C(=C/c2ccccc2)SC1=S (stereo unspecified)	-11	2	85	8	53*	3	56*	20*
Cc1nn(-c2ccccc2)c(Cl)c1/C=C(\CC(=O)O)c1nc2ccccc2s1	-2	3	99	6	42*	5	43*	13*
O=[N+]([O-])c1ccc(S(=O)(=O)Nc2nnc(C3CCCCC3)s2)cc1	-3	0	113	13	47*	5	34	8.3*
CCN(CC)C(=O)C1=C(C)N(Cc2ccc(C(C)(C)C)cc2)C(=O)C(CC(=O)NC(c2ccccc2)c2ccccc2)C1 (stereo unspecified)	-5	1	106	-4	8	8	/	/
CCOC(=O)/C=c1\s/c(=C\c2ccccc2C)c(=O)n1CC(=O)NCc1ccc2c(c1)OCO2	0	2	95	8	11	6	/	/
CCOC(=O)N1CCN(C(=O)C(CC)c2ccccc2)CC1 (stereo unspecified)	-5	0	96	0	39*	-3	6	1
